Screens from PubChem BioAssay.
Tb PGK inh: qHTS Assay to Find Inhibitors of Phosphoglycerate Kinase; PGK/GAPDH coupled, Kinase-Glo luminescence, 60 min; Potency, µM (doses to about 57.5 µM), hits mostly inhibitors; hit rate 0.043% among 380,000; AID 602233, 2012; further: nearly all actives have a fitted effect of over 60% in size
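Recombinant glycosomal PGK reaction used 1,3-bisphosphoglycerate generated in-well by GAPDH (100nM final) in 100mM TEA pH 7.6, 5mM MgCl2, 0.01% Tween-20. After 60 minutes at room temperature, ATP was read by Kinase-Glo Plus luminescence end-point.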
WRN helicase inh: qHTS for Inhibitors of WRN Helicase; Bifunctional 3'-5' exonuclease/ATP-dependent helicase WRN (Homo sapiens), Q14191; WRN helicase unwinding, fluorescent forked duplex, kinetic; Potency, µM (series often up to 114 µM), usual class: inhibitors; hit rate 0.46% among 360,000; AID 651768, 2012; further: nearly all actives have a fitted effect of over 55% in size
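Primary qHTS, 1536-well format. 20 nM WRN + compound, 15 min RT; start with 100 nM forked fluorophore/quencher duplex, 2 mM ATP (final); kinetic read ex 525/em 598 nm.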
FEN1 inh-1: qHTS Assay for the Inhibitors of Human Flap endonuclease 1 (FEN1); P39748; Recombinant FEN1 flap cleavage, fluorescence, 15 min; Potency, µM (series often up to 114 µM), actives largely listed as inhibitors; hit rate 0.35% among 390,000; AID 588795, 2011; further: nearly all actives have a fitted effect of over 65% in size
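FEN1 at 10 nM preincubated with compounds 15 min at room temperature, then flap DNA substrate added at 50 nM final. Signal read at 0 and 15 min; concentration-response fitted with four-parameter Hill equation.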
GRP78 ERSR act: qHTS for Inducers of the Endoplasmic Reticulum Stress Response (ERSR) in Human Glioma: qHTS. U87-MG GRP78 promoter luciferase reporter, 16 h. hit rate 0.02% among 420,000. Potency, µM, most hits filed as activators; further: series mostly up to about 76 µM; nearly all actives have a fitted effect of over 35% in size
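ERSR induction read as luciferase luminescence (Bright-Glo, 10 min at room temperature) in stably transfected human U87-MG glioma cells exposed to compounds for 16 h, using GRP78 as sensor.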
Pin1 inhibitor: qHTS Assay to Find Inhibitors of Pin1; Peptidyl-prolyl cis-trans isomerase NIMA-interacting 1 (Homo sapiens), Q13526; Pin1 FP peptide displacement, HiFluor488, 10 min; Potency, µM (series often up to 115 µM), most hits filed as inhibitors; hit rate 0.009% among 390,000; active means well fitted inhibition curve with a large enough effect in the polarisation, with a control signal flat, not every such curve was filed as active; inconclusive means small, poorly fitted or top-dose-only effect, or effect the other way, or a change in a side signal; inactive means no such curve, though single readings can be large or run the other way; the % refers to the polarisation
PI5P4Ka inh: qHTS for Inhibitors of phosphatidylinositol 5-phosphate 4-kinase (PI5P4K). Phosphatidylinositol 5-phosphate 4-kinase type-2 alpha (Homo sapiens), P48426. PI5P4Kalpha enzyme, ADP-Glo luminescence, 60 min; active compounds read low. hit rate 1.2% among 330,000. AID 652105, 2013. max response, %; active means max response of -50% or lower; inconclusive means between -30% and -50%; inactive means -30% or higher; further: value at the top dose of about 77 µM
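Enzyme plus substrate dispensed, test compounds pinned in, then ATP (5 microM final) added. After 60 min at RT, ADP-Glo reagent 1 for 45 min and reagent 2 for 30 min preceded luminescence imaging.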
FEN1 inh-2: qHTS Assay for the Inhibitors of FEN1: Confirmatory Assay for Cherry-picked Compounds; shares compounds with FEN1 inh-1; FEN1 flap cleavage, TAMRA/BHQ2 fluorogenic DNA substrate; Potency, µM, hits mostly inhibitors; hit rate 79% among 880; AID 720498, 2013; further: nearly all actives have a fitted effect of over 60% in size
Hits are given with their value; - = inactive; ? = inconclusive; . = no result shown; [ ] = another dose, or the depositor's remark. Shown are actives, neighbours in structure and some others; about 1.3% of the full set was active somewhere. Unless noted, the call rests on the fitted dose curve; in most records, active means well fitted curve in the direction sought with a large enough effect; inconclusive means small, poorly fitted or top-dose-only effect, or another doubt; inactive means no such curve, though single readings can be large; an effect the other way counts as inactive or inconclusive.

SMILES | Tb PGK inh | WRN helicase inh | FEN1 inh-1 | GRP78 ERSR act | Pin1 inhibitor | PI5P4Ka inh | FEN1 inh-2
O=C1NCc2c1c1c3ccccc3[nH]c1c1[nH]c3ccccc3c21 | . | . | - | ? | - | . | .
NC(N)=NCCC[C@H](N)C(=O)O | . | . | - | - | . | . | .
COc1cc(C=C2C(=O)NC(=O)NC2=O)ccc1OCc1ccc([N+](=O)[O-])cc1 | - | 45µM | - | - | - | ? | .
C/C(=N\NC(=O)c1ccncc1)c1c(O)n(-c2ccccc2)c(=O)[nH]c1=O | - | - | - | - | - | - | .
Cc1cccc2c1=NC(=O)/C(=C/c1c(O)[nH]c(=O)[nH]c1=O)C=2 | - | 50µM | - | - | - | -54 | .
COc1cc(/C=C2/SC(=S)N(Cc3ccccc3)C2=O)ccc1OCC(=O)O | - | - | ? | - | - | - | .
CCCCCCC(=O)N/N=C/c1c(O)n(CCc2ccccc2)c(=O)[nH]c1=O | - | - | - | - | - | ? | .
COC(=O)c1sccc1NC(=O)c1ccc(C#N)cc1 | - | - | - | - | ? | - | .
CC[C@@H]1/C=C/C=C/C[C@H](C)[C@@H](O)[C@](C)(O)C(=O)[C@H](C)[C@@H](O)[C@H](C)C(=O)[C@H](C)[C@@H](O)[C@H](C)/C=C/C(=O)O[C@H]2[C@@H](C)[C@@H](CC1)O[C@@]1(CC[C@@H](C)[C@@H](C[C@H](C)O)O1)[C@@H]2C | . | . | . | - | . | . | .
Cc1ccc(OCCOc2cccc(C=C3C(=O)NC(=O)NC3=O)c2)cc1 | - | - | - | - | ? | -78 | .
Cc1nn2c(=O)cc(N3CCNCC3)nc2s1 | . | . | . | . | - | . | .
O=C1NC(=O)C(=Cc2ccc3ccccc3c2)C(=O)N1 | - | - | ? | - | - | -79 | .
C[C@@H]1C(=O)O[C@@H]2C[C@]34[C@H]5C[C@@H](C(C)(C)C)[C@@]36[C@@H](OC(=O)[C@@H]6O)O[C@@]4(C(=O)O5)[C@@]12O | . | . | . | - | . | . | .
Cc1ccc(Cl)cc1NC(=O)Cn1c(=O)oc2cc(S(=O)(=O)N3CCCCCC3)ccc21 | - | . | - | ? | - | . | .
COc1cc2c(cc1OC)-c1c3c(cc4c1[C@@H](C2)N(C)CC4)OCO3 | - | ? | 2.5µM | - | - | - | 34
N#CC1=C(N)Oc2c(c(=O)sc3ccccc23)C1c1cccnc1 (configuration not stated) | - | - | - | - | - | -63 | .
C[C@@H]1O[C@@H](O[C@H]2CC[C@@H](O[C@H]3[C@H](O)C[C@H](c4ccc5c(c4O)C(=O)C4=C(C5=O)[C@@]5(O)C(=O)C[C@](C)(O[C@H]6CC[C@H](O[C@H]7C=CC(=O)[C@H](C)O7)[C@H](C)O6)C[C@@]5(O)C=C4)O[C@@H]3C)O[C@H]2C)C=CC1=O | . | . | . | - | . | . | .
NCCc1cc(O)c(O)cc1O | - | ? | 25µM | - | ? | -76 | ?
COc1ccc(CN2C(=O)NC(=O)/C(=C/c3ccc([N+](=O)[O-])s3)C2=O)cc1 | ? | 40µM | 14µM | - | ? | -75 | 17
Cc1cc(C=C(C#N)C#N)ccc1N1CCCC1 | - | - | ? | - | ? | - | 76
CC[n+]1c(/C=C/C=C/c2ccc(N(C)C)cc2)sc2ccccc21 | ? | 56µM | 50µM | - | - | ? | 38
Cc1c(N)nc([C@@H](CC(N)=O)NC[C@H](N)C(N)=O)nc1C(=O)N[C@H](C(=O)N[C@H](C)[C@H](O)[C@H](C)C(=O)N[C@@H](C(=O)NCCc1nc(-c2nc(C(=O)NCCC[S+](C)C)cs2)cs1)[C@H](C)O)[C@H](O[C@@H]1O[C@@H](CO)[C@@H](O)[C@H](O)[C@@H]1O[C@H]1O[C@H](CO)[C@H](O)[C@H](OC(N)=O)[C@@H]1O)c1cnc[nH]1 | . | . | . | - | . | . | .
COC(=O)c1nc(-c2ccc3c(n2)C(=O)C(N)=C(OC)C3=O)c(N)c(-c2ccc(OC)c(OC)c2O)c1C | - | ? | 16µM | - | ? | - | 38
O=C1NC(=O)N(c2cccc(Cl)c2)C(=O)/C1=C\c1ccc(Sc2nc3ccccc3[nH]2)o1 | ? | 89µM | 45µM | - | ? | -74 | ?
COc1cccc(N2C(=O)NC(=O)/C(=C/c3ccc([N+](=O)[O-])s3)C2=O)c1 | - | 35µM | 40µM | - | ? | ? | 15
SMILES | Tb PGK inh | WRN helicase inh | FEN1 inh-1 | GRP78 ERSR act | Pin1 inhibitor | PI5P4Ka inh | FEN1 inh-2
COc1ccccc1N1C(=O)NC(=O)/C(=C/c2ccc([N+](=O)[O-])s2)C1=O | - | 35µM | 45µM | - | . | -63 | 11
CC(C)(C)OC(=O)N1CC(O)CC1C(=O)OCC(=O)c1ccc(-c2ccccc2)cc1 (configuration not stated) | - | - | - | - | ? | - | .
CC(C)CS(=O)(=O)C1=NN2C(=N)/C(=C\c3ccc(OC(=O)c4ccco4)cc3)C(=O)N=C2S1 | - | ? | - | - | ? | -84 | ?
CNc1ccccc1C(=O)O | . | . | . | - | . | . | .
CCN(CC)c1ccc(/C=C2\C(=O)NC(=S)N(C)C2=O)o1 | - | - | - | - | ? | - | .
Cc1ccc(N2C(=O)NC(=O)/C(=C/c3cnc(-c4ccccc4)nc3)C2=O)cc1C | - | ? | - | - | ? | -52 | .
CCC(=O)CCCCC[C@@H]1NC(=O)[C@H]2CCCCN2C(=O)[C@H]([C@@H](C)CC)NC(=O)[C@H](Cc2cn(OC)c3ccccc23)NC1=O | . | . | . | - | . | . | .
O=S(=O)(O)C(F)(F)C(F)(F)C(F)(F)C(F)(F)C(F)(F)C(F)(F)C(F)(F)C(F)(F)F | . | . | . | - | . | . | .
CN1C(=O)/C(=C\N2CCc3ccccc32)C(=O)NC1=S | - | 50µM | - | - | ? | ? | .
CCOc1cc(OP(=S)(OC)OC)nc(CC)n1 | . | . | . | - | . | . | .
CCOP(=S)(OCC)Oc1ccc(Cl)cc1Cl | . | . | . | - | . | . | .
Cc1cc(/C=C2/C(=O)NC(=O)N(Cc3ccco3)C2=O)c(C)n1-c1ccccc1 | - | ? | - | - | ? | ? | .
CCOc1cc(C=C2C(=O)NC(=S)NC2=O)ccc1O | - | 50µM | - | - | - | -77 | .
CC[C@H](C)/C=C(C)/C=C/C1=CC2=C(Cl)C(=O)[C@](C)(OC(C)=O)C(=O)C2=CO1 | ? | 50µM | ? | - | ? | -104 | .
Cn1c(O)c(/C=C2\C=c3ccccc3=NC2=O)c(=O)n(C)c1=O | - | - | - | - | - | - | .
O=C1NC(=O)N(c2ccccc2F)C(=O)/C1=C/c1ccc(Sc2nc3ccccc3[nH]2)o1 | ? | 22µM | ? | - | ? | -86 | .
O=C1NC(=O)N(CCc2ccc(F)cc2)C(=O)/C1=C/c1ccco1 | ? | 35µM | ? | - | - | -75 | 76
COc1ccc(N2C(=O)/C(=C/c3ccc(N(C)C)o3)C(=O)NC2=S)cc1 | - | - | - | - | ? | - | .
COc1ccc(OC)c(C[C@H](C)N)c1 | . | . | . | - | . | . | .
